The values that follow come from PubChem BioAssay AID454 (Sanford-Burnham Center for Chemical Genomics, 2006).

One may read the inhibition as the relative decrease from the control value, in per cent.

Among all 10,000 compounds or so, about 25 (0.2%) were called active.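 How the source made its calls: active means compound among top-ranked inhibitors of TNF-induced VCAM-1 adhesion protein staining, with the hit upheld by image or statistical review; inactive means the rest, including hits rejected on review.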 For the sample, actives were picked, then their nearest neighbours and some compounds at random.

The test in a line: inhibitors of TNFa-induced VCAM-1 surface display, cell-based, plate reader, pooled HUVEC, TNFa stimulus (AID 454). The settings on record: HUVEC TNFa-induced VCAM-1 surface immunofluorescence; hits give high values,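 compound tested at 5 µM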.
In the case of `Cc1cc(NC(=O)c2cc(-c3ccco3)on2)n(-c2ccccc2)n1`, the inhibition entry is “inactive”.

Turning to `C1=CC2CC1CC2CN1CCN(c2ccccc2)CC1` (configuration not stated), the inhibition entry was “inactive”.

Take `CO[C@H]1C[C@@H]2CC[C@@H](C)[C@@](O)(O2)C(=O)C(=O)N2CCCC[C@H]2C(=O)O[C@H]([C@H](C)C[C@@H]2CC[C@@H](O)[C@H](OC)C2)CC(=O)[C@H](C)C=C(C)[C@@H](O)[C@@H](OC)C(=O)[C@H](C)C[C@H](C)C=CC=CC=C1C`: the inhibition was 88.8% (active).

For the compound `Cc1cc(C)nc(SCc2nnc(SCc3ccccc3Cl)o2)n1`, the inhibition entry was “inactive”.

Consider `CCOc1cc(-c2nc3ccccn3c2NCC2CCCO2)ccc1O` (configuration not stated), for which the inhibition entry is “inactive”.

As to `COc1cc(C2N=C(c3ccccc3)NO2)cc(Br)c1O` (configuration not stated), the inhibition result was “inactive”.

Take `Cc1ccc(S(=O)(=O)N2CCCC2C(=O)n2nc(C)cc2C)cc1` (configuration not stated): the inhibition entry is “inactive”.

As to `O=S(=O)(Cc1ccc(Cl)cc1)Nc1ccc2c(c1)OCO2`, the inhibition result was “inactive”.

`CCCCn1nnnc1SCC(=O)N1CCN(C(=O)c2ccco2)CC1`: the inhibition entry was “inactive”.

Regarding `CC(=O)Nc1nc(C)c(-c2csc(Nc3ccc(O)cc3)n2)s1`, the inhibition result was “inactive”.

`CN(C)S(=O)(=O)c1ccc(Oc2ccc(S(=O)(=O)N(C)C)cc2)cc1`: the inhibition entry is “inactive”.

With `COC(=O)c1sc(NC(=O)COc2ccccc2OC)nc1C`, the inhibition result is “inactive”.

Take `O=C(c1ccco1)N1CCN(c2c(-c3ccccc3)c3cc(Cl)ccc3[nH]c2=O)CC1`: the inhibition is 86.3% (active).

As for `CN(c1ccc(OCc2nnc(-c3ccccc3)o2)cc1)S(=O)(=O)c1ccccc1`, the inhibition result is “inactive”.

As to `CCOC(=O)c1nn(-c2sc(C(=O)OC)c(C)c2C(=O)OC)cc1O`, the inhibition entry was “inactive”.

As for `Cc1cc(O)c(C2(C(F)(F)F)NCCNC2=O)cc1C` (configuration not stated), the inhibition entry is “inactive”.

Consider `Nc1ncnc2nc(SCCN3CCCCC3)[nH]c12`, for which the inhibition entry was “inactive”.

Consider `CCc1ccccc1NC(=O)CN(c1cccc(OC)c1)S(C)(=O)=O`, for which the inhibition result is “inactive”.

Regarding `Cc1ccc(-n2c(=O)[nH]c3c(C(N)=O)nc(CC(C)C)nc32)cc1`, the inhibition entry is “inactive”.

Take `CCN(CC)CCOC(=O)c1c(C)oc2ccc(O)cc12`: the inhibition result is “inactive”.

`CC1(C)Cc2c(sc3c2c(=N)n(Cc2ccco2)c(=O)n3Cc2ccccc2)CO1`: the inhibition result was “inactive”.

Consider `COC(=O)CC1SCCNC1=O` (configuration not stated), for which the inhibition entry was “inactive”.

As for `Nc1nc(SCc2ccc(Cl)cc2Cl)n[nH]1`, the inhibition result is “inactive”.

For `Cc1cc(C)n2nc[n+](C)c2n1`, the inhibition entry was “inactive”.

Consider `CCOc1ccccc1NC(=O)CCSc1nc2n[nH]c(C)c2c(=N)n1-c1ccccc1Cl`, for which the inhibition result is “inactive”.

As to `CCOC(=O)C(NC(=O)CC)(Nc1ccc(S(=O)(=O)Nc2onc(C)c2C)cc1)C(F)(F)F` (configuration not stated), the inhibition result was “inactive”.

Consider `CCN1CCN(C(c2ccc(F)cc2)c2nnnn2Cc2cccs2)CC1` (configuration not stated), for which the inhibition result was “inactive”.

On to `COc1ccc(N(CC(=O)Nc2cc(C)ccc2C)S(=O)(=O)c2c(C)nn(C)c2C)cc1`, for which the inhibition result is “inactive”.

Take `CCCCC(=O)NCCNc1nc2c(c(=O)n(C)c(=O)n2C)n1Cc1ccccc1`: the inhibition result is “inactive”.

As to `CCOc1ccc2[nH]c(=O)c(C(c3nnnn3CC3CCCO3)N3CCc4ccccc4C3)cc2c1` (configuration not stated), the inhibition entry was “inactive”.

Consider `Cc1cccn2c(=O)c3cc(C#N)c(=NC(=O)c4ccncc4)n(Cc4ccco4)c3nc12`, for which the inhibition entry was “inactive”.

Regarding `CC1=CCC2C(=O)N(c3nc(C)cc(C)n3)C(=O)C2C1` (configuration not stated), the inhibition result was “inactive”.

For `COC(=O)c1cc(=O)n(Cc2ccc3c(c2)OCO3)c(=Nc2ccccc2)s1`, the inhibition was 96% (active).

With `CCOC(=O)c1sc(Nc2nc3c(OC)cccc3s2)nc1C`, the inhibition was 73.7% (active).

As to `Clc1ccc(Cl)c(-c2nn3c(Cn4cnc5ccccc54)nnc3s2)c1`, the inhibition entry was “inactive”.

For the compound `COCCCNC(=O)CCn1c(=O)c2ccccc2n(CC(=O)Nc2ccc(C)cc2C)c1=O`, the inhibition result is “inactive”.

Consider `COc1ccc(N2CCN(c3ncnc4c3cnn4-c3ccc(C)cc3C)CC2)cc1`, for which the inhibition result is “inactive”.

Take `CCOc1cc2[nH]c(=S)n(CC3CCCO3)c(=O)c2cc1OCC` (configuration not stated): the inhibition result is “inactive”.

As for `COc1cc(/C=C/C(=O)CC(=O)/C=C/c2ccc(O)c(OC)c2)ccc1O`, the inhibition is 85.5% (active).

`Cc1nnc(NC(=O)C2CCCO2)s1` (configuration not stated): the inhibition entry is “inactive”.

As to `CCCCc1c(O)nc(N2CCN(Cc3ccccc3)CC2)[nH]c1=O`, the inhibition entry is “inactive”.

For `CCC(C(=O)NC(C)CCc1ccco1)n1nc(C)n2c(cc3occc32)c1=O` (configuration not stated), the inhibition result was “inactive”.

For `COc1ccc(CN2C(=O)[C@@H]3C(c4ccc(F)cc4)=NO[C@@H]3C2=O)cc1`, the inhibition result is “inactive”.

Turning to `O=C(CCSc1nccn1Cc1ccccc1)N1CCOCC1`, the inhibition entry was “inactive”.

As for `COc1cccc(NC(=O)N2CCC(N3CCCCC3)CC2)c1`, the inhibition entry is “inactive”.

Regarding `CCOc1ccccc1NC(=O)CCN1CCN(S(=O)(=O)c2ccc(Br)cc2)CC1`, the inhibition result was “inactive”.

On to `Cc1cc2oc(=O)cc(CN3CCCCC3)c2cc1C(C)C`, for which the inhibition result was “inactive”.

Turning to `CCOC(=O)c1cc2c(=O)n3ccccc3nc2n(CC(C)C)c1=NC(=O)c1ccco1`, the inhibition result was “inactive”.

Take `Cc1ccc(SC(C)c2nc(-c3ccccc3)no2)cc1` (configuration not stated): the inhibition result was “inactive”.

As to `Cc1ccc(-c2cc(C(F)F)nc(N3CCC(C)CC3)n2)cc1`, the inhibition entry was “inactive”.

Turning to `Cn1c(C(=O)NCCN2CCN(c3ccccc3F)CC2)cc2c(=O)n(C)c3ccccc3c21`, the inhibition entry was “inactive”.

Take `O=C1c2ccccc2C(Nc2ccc3nc(-c4cccnc4)[nH]c3c2)N1Cc1ccco1` (configuration not stated): the inhibition was 79.2% (active).

On to `COc1ccccc1CC(=O)NCc1ccc2c(c1)OCO2`, for which the inhibition entry is “inactive”.

Turning to `Cc1cc(C)nc(NC(=O)c2ccc(OC(C)C)cc2)n1`, the inhibition entry is “inactive”.

In the case of `CC(=O)NC(CCS(C)(=O)=O)C(=O)Nc1cccc2ccccc12` (configuration not stated), the inhibition result is “inactive”.

For the compound `CCOC(=O)c1cccc(NC2c3ccccc3C(=O)N2Cc2ccco2)c1` (configuration not stated), the inhibition entry was “inactive”.

Take `Clc1cccc(-c2nnc3sc(-c4ccccc4)nn23)c1`: the inhibition result is “inactive”.

`OCCn1c(-c2ccc3c(c2)OCO3)csc1=Nc1ccccc1`: the inhibition result was “inactive”.

On to `Cn1cccc1Cc1nnc(SCC(=O)N2CCOCC2)n1-c1ccc(F)cc1`, for which the inhibition result is “inactive”.

In the case of `CSc1ccccc1NC(=O)CN(c1ccccc1)S(=O)(=O)N(C)C`, the inhibition result is “inactive”.

Regarding `CC(=O)Oc1ccc(CCC(C)OC(C)=O)cc1` (configuration not stated), the inhibition result was “inactive”.

Regarding `O=C(COc1ccccc1Cl)NCc1ccco1`, the inhibition entry was “inactive”.

Turning to `C=CS(=O)(=O)c1ccc(Oc2ccc(S(=O)(=O)C=C)cc2)cc1`, the inhibition is 100% (active).

Turning to `Cc1nnc(SCC(=O)N2c3ccccc3CC2C)s1` (configuration not stated), the inhibition result was “inactive”.

In the case of `Cc1ccc(-c2nc3cnccn3c2Nc2ccc3c(c2)OCO3)o1`, the inhibition entry was “inactive”.

Consider `COc1ccccc1NC(=O)N1CCN(c2cccc(C(F)(F)F)c2)CC1`, for which the inhibition entry was “inactive”.

With `COC(=O)c1[nH]c2ccccc2c1NC(=O)CN1CCC(C(N)=O)(N2CCCCC2)CC1`, the inhibition result was “inactive”.
